Measured values: PubChem BioAssay AID651793 (National Center for Advancing Translational Sciences (NCATS), 2012)
Inconclusive results are not listed. The source made the active and inactive calls. Calls follow the shape of the dose curve; as a rule, active = well fitted inhibition curve with a large enough effect; inconclusive = small, poorly fitted or top-dose-only effect; inactive = flat fitted curve, though single readings scatter.

Assay: InCell qHTS Assay for Inhibitors of the mTORC1 Signaling Pathway in WT MEF Cells: Hit Validation
Details: WT MEF phospho-rpS6 immunofluorescence, Acumen, 24 h; series mostly up to 38.3 µM
From the text: The mammalian target of rapamycin (mTOR) is an intracellular serine/threonine kinase Aberrant regulation of mTOR signaling plays a causative role in a number of human diseases, including cancer, benign tumors such as lymphangioleiomyomatosis (LAM) and Tuberous Sclerosis Complex (TSC), and metabolic diseases such as diabetes and obesity. This project aims to identify inhibitors of ribosomal protein S6 (rpS6) phosphorylation. The phosphorylation of rpS6 is a key event downstream of mTOR activation. The assay uses a phospho-specific antibody of phospho-rpS6 to detect inhibitors of mTOR activation. Mutations in the Tsc1 and Tsc2 genes are the underlying genetic lesions responsible for TSC, causing constitutive activation of the mTORC1 pathway and leading to profound effects on cell metabolism. Aberrant metabolism in cancer has recently received significant attention as a target to develop therapeutic agents in the treatment of cancer.1 As Tsc2-/- cells have lost the ability to respond to energy and growth factor deprivation, these cells are unable to properly down regulate cellular biosynthetic processes in response to metabolic stress, and are thus extremely sensitive to glucose deprivation-induced death.2 A central goal of this project is to explore the unique cell survival and metabolic properties of cells with Tsc1 or Tsc2 by screening for compounds that selectively target the Tsc2-/- MEFs by screening both Tsc2-/- and WT MEF cell lines. We hope to better understand these aspects of TSC physiology in order to exploit them for therapeutic benefit. NIH Molecular Libraries Probe Production Centers Network [MLPCN] NIH Chemical Genomics Center [NCGC] MLPCN Grant: NS059428 Assay Submitter (PI): Blenis, John; Harvard University
For quantitative high throughput analysis of mTORC1 signaling, we developed a cell-based assay for immuno-fluorescence based detection of rpS6 phosphorylation on the Acumen Explorer that will be used a platform for the primary small molecule screen. Mouse embryonic fibroblasts (MEFs) are cultured in 1536-well plates using DMEM + 10% FBS. Twenty-four hrs after plating, test compounds (solubilized in DMSO) are delivered and incubated with the cells for 24 hrs at 37 degree Celsius. Following the incubation, media with compound is aspirated and the cells are fixed in 4% paraformaldehyde (PFA) containing PBS + 0.2% TX-100. Next, PFA is aspirated, cells are washed two times with PBS plus 0.2% TX-100 and the cells are blocked for 1 hr at room temperature (blocking buffer: LiCOR Blocking Buffer plus 0.2% TX-100). This is followed by aspiration and staining with Alexa-488 conjugated-phospho-rpS6 Ser235/236 antibody for 2 hours at room temperature (Cell Signaling Technology # 4803, 1:50 dilution in blocking buffer). Cells are washed two times with PBS plus 0.2% TX-100, and stained with 10 uM propidium iodide (PI) for 20-25 minutes for cell number measurement (1:500 dilution of Hoescht staining is also added for IN Cell imaging). The plates are scanned on the Acumen Explorer laser scanning instrument (TTP Labtech) using the 488nm laser for simultaneous excitation of the Alexa-488 and PI. The fluorescence emission from the Alexa-488 conjugated rpS6 phospho-235/236 antibody staining is selected using a […] band pass filter. Fluorescence emission from the PI stain is selected using a 575-640 nm band pass filter. The normalized phospho-S6 staining is calculated as the ratio of the integrated Alexa 488 intensity divided by the integrated PI intensity for the single concentration rapamycin control (7.5 nM) and DMSO columns. […] Inhibition of the pathway is defined based on the normalized phospho-S6 intensity in rapamycin treated cells. […]

Potency, inactive:
COc1cc(Nc2nc(-c3ccc(OC)c(OC)c3)nc3ccccc23)cc(OC)c1
Cc1cc(N2CCCCC2)nc2ccc(NC(=O)/C=C/c3ccccc3OC(C)C)cc12
CCN1CCN(c2cc(C)c3cc(NC(=O)c4cccc(Cl)c4)ccc3n2)CC1
COc1ccc(OC)c(C2CC(=O)c3c([nH]c(C(=O)OCc4ccc(C)cc4)c3C)C2)c1 (configuration not stated)
CCOc1ccc(C2CC(=O)c3c([nH]c(C(=O)OCc4ccccc4)c3C)C2)cc1 (configuration not stated)
O=C1CC(c2ccccc2)Cc2[nH]c(=O)c(-c3nc(-c4ccc(Cl)cc4)cs3)cc21 (configuration not stated)
O=C1CC(c2ccccc2)Cc2[nH]c(=O)c(-c3nc(-c4cccc(Cl)c4)cs3)cc21 (configuration not stated)
CCOc1ccc(Nc2nc(Nc3ccc(OCC)cc3)nc(N3CCOCC3)n2)cc1
CCN1CCN(c2cc(C)c3cc(NC(=O)c4cc(OC)cc(OC)c4)ccc3n2)CC1
COc1cc(-c2nc3ncccn3c2Nc2ccc(C)cc2C)ccc1O
Cc1c(C(=O)OCCOc2ccccc2)[nH]c2c1C(=O)CC(c1ccccc1Cl)C2 (configuration not stated)
CCN1CCN(c2cc(C)c3cc(NC(=O)/C=C/c4ccc(C)cc4)ccc3n2)CC1

Potency, active:
Cc1cc(N2CCN(C)CC2)nc2ccc(NC(=O)c3ccc(C(C)(C)C)cc3)cc12 15.9 µM
CCCCc1ccc(C(=O)Nc2ccc3nc(N4CCN(CC)CC4)cc(C)c3c2)cc1 8.95 µM
COc1ccccc1Nc1c2c(nc3ccc(NC(=O)c4cccc(OC)c4OC)cc13)CCCC2 17.9 µM
COc1ccc(/C=C/C(=O)Nc2ccc3nc4c(c(Nc5ccc(OC)c(OC)c5)c3c2)CCCC4)cc1 11.3 µM
COc1cc(NC(=O)c2cccc(F)c2)ccc1NC(=O)c1cc2ccccc2o1 8.95 µM
COc1ccccc1Nc1c2c(nc3ccc(NC(=O)/C=C/c4cc(OC)c(OC)c(OC)c4)cc13)CCCC2 2.52 µM
Cc1cccc(Nc2nc(Nc3cccc(C)c3)nc(N3CCOCC3)n2)c1 20 µM
CCCOc1ccc(C(=O)Nc2ccc(NC(=O)c3ccccc3)c(C)c2)cc1 6.34 µM
C=CCNC1=C2C[C@@H](C)C[C@H](OC)[C@H](O)[C@@H](C)/C=C(\C)[C@H](OC(N)=O)[C@@H](OC)/C=C\C=C(/C)C(=O)NC(=CC1=O)C2=O 0.252 µM
CCN(CC)c1cc(C)c2cc(NC(=O)/C=C/c3cc(OC)c(OC)c(OC)c3)ccc2n1 22.5 µM
CCOc1ccc(/C=C/C(=O)Nc2ccc3nc(N(CC)CC)cc(C)c3c2)cc1OC 10 µM
CCN1CCN(c2cc(C)c3cc(NC(=O)/C=C/c4ccc(OCCC(C)C)cc4)ccc3n2)CC1 3.18 µM
CCCOc1ccc(C(=O)Nc2ccc(NC(=O)c3ccccc3)c(Br)c2)cc1 10 µM
COc1ccc(Nc2c3c(nc4ccc(NC(=O)/C=C/c5cccc(OC)c5OC)cc24)CCCC3)cc1OC 8.95 µM
COc1ccccc1Nc1c2c(nc3ccc(NC(=O)c4ccc(N(C)C)cc4)cc13)CCCC2 5.65 µM
